# Laboratory results taken from PubChem BioAssay AID1508607 (The Scripps Research Institute Molecular Screening Center, 2020).
# In all, about 2,300 compounds went through this assay and about 20 (0.9%) were called active. The sample holds actives, similar compounds and a random draw of the others, so the mix is not that of the screen. Unmarked numbers belong to inactive results.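 The calls were made as follows: active = mean percent activation across replicates above the counterscreen hit cutoff of 9.17%; inactive = the rest.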
# Biological target: Glucose-dependent insulinotropic receptor (Homo sapiens) (UniProt Q8TDV5)
# Sequence (Q8TDV5 whole entry, looked up): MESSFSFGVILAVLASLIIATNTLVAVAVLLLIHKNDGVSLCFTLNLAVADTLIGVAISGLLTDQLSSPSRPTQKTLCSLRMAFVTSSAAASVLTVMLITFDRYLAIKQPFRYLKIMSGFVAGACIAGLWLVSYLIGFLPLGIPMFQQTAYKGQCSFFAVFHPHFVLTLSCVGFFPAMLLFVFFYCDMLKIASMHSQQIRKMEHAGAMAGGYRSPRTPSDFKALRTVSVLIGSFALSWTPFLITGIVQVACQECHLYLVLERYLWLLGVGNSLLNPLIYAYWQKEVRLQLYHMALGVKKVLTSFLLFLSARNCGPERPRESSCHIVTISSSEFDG
# Assay: off-target GPR119 activation – cell-based, PathHunter beta-arrestin, luminescence, set 2, counter-screen for GPR151 activator project, confirmation (AID 1508607);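 also: 0% = median of sample wells and 100% = wells given EA reagent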
# Conditions: GPR119 PathHunter beta-arrestin cells, 90 min, at 11.2 µM, stronger effect = higher value
row,SMILES,activation
1,O=C(c1cccc(S(=O)(=O)N2CCOCC2)c1)N1CCCc2ccccc21,-5.28%
2,COc1ccc(CCNc2ccnc(Nc3ccc(-n4ccnc4)cc3)n2)cc1,12.4% (active)
3,O=C(CN1C(=O)C(c2ccccc2)=NC12CCCC2)Nc1ccccc1,-0.92%
4,Cc1[nH]c2ccc(OCc3ccccc3)cc2c1CCNC(=O)COc1ccc(F)cc1F,-2.17%
5,COc1ccc(NC(=O)N2CCC(CN3CCc4ccccc4C3)CC2)cc1,-2.3%
6,COc1cc(Nc2ccnc(Nc3ccc(N4CCOCC4)cc3)n2)cc(OC)c1OC,7.31%
7,Cc1c(C(=O)NCCC2CCCN2C)sc2ncnc(NCc3ccco3)c12 (stereo not given),3.32%
8,COc1ccc(-c2nc3c(=O)n(C)c4ccccc4c3o2)cc1,-4%
9,O=C(O)c1ccc(CN(Cc2ccc(Cl)cc2)C(=S)Nc2ccc(Oc3ccccc3)cc2)cc1,-1.29%
10,CCCCNC(=O)c1ccc(C)c(N2CCCC2=O)c1,0.14%
11,CC1CC(C)(C)NC(=S)N1CC(=O)N1CCN(Cc2ccc3c(c2)OCO3)CC1 (stereo not given),-1.14%
12,CC(C)C1Nc2c(O)cc(Cl)c([N+](=O)[O-])c2C2C=CCC21 (stereo not given),10.3% (active)
13,C=CCN1C(=O)/C(=C2\SC(N3CCCCC3)=NC2=O)c2cc(Br)ccc21,2.45%
14,CC1CCC(=NNC(=O)c2ccccc2O)CC1 (stereo not given),-3.51%
15,CC(=O)c1c(C)oc2c1c1c(c3ccccc32)OCN(C2CCCC2)C1,2.76%
16,CC(=O)N1CCC(N(C(=S)Nc2cccc(Cl)c2C)C(C)C)CC1,-0.07%
17,OC(COc1ccc(CNCCc2cscn2)cc1)CN1CCc2ccccc2C1 (stereo not given),3.64%
18,CC1=NNC(=O)C1CCC(=O)N/N=C(\C)c1ccc(C)cc1 (stereo not given),-4.69%
19,Cc1ccc(C)c(N2CCN(C(=O)c3ccc(S(=O)(=O)c4ccc(Br)cc4)c([N+](=O)[O-])c3)CC2)c1,4.42%
20,COc1cc(C2CC(=O)N3CN(C4CCCCC4)CSC3=C2C#N)cc(OC)c1OC (stereo not given),-2.01%
21,COc1cc2[nH]c(=O)n(CCC(=O)N3CCC(N4CCCCC4)CC3)c(=O)c2cc1OC,-2.11%
22,CCc1nnc2c3c4c(sc3nc(CC)n12)CCCC4,-1.48%
23,C(=N\Nc1nnnn1-c1cccc2ccccc12)/c1ccc2c(c1)OCO2,3.7%

row,SMILES,activation
1,c1ccc(N2CCOCC2)c(Nc2nc3ccccc3n3cnnc23)c1,0.28%
2,Cc1ccc(NC(=O)CN(C)S(=O)(=O)c2ccc(Br)cc2)cc1Cl,4.66%
3,Cc1ccccc1-n1cc(-c2ccccc2)[nH]c1=S,-4.28%
4,c1ccc(Oc2nc(NC3CC3)c3ncn(-c4ccsc4)c3n2)cc1,10.5% (active)
5,Cc1cc(/C=C2/C(=N)N3C=CSC3=NC2=O)c(C)n1-c1ccc(Cl)cc1,-1.56%
6,O=C(NCCO)C(=O)Nc1cccc(Cl)c1Cl,1.5%
7,COCCNC(=O)c1cccc(OC2CCN(Cc3cc4ccccc4o3)CC2)c1,0.69%
8,COc1ccc(-n2ncc3c(Nc4cc(OC)ccc4OC)ncnc32)cc1,4.1%
9,COc1ccccc1C(=O)COC(=O)C1(C)CC1(Cl)Cl (stereo not given),5.89%
10,Cc1ccc(OC(C)c2nc(-c3ccc(OCC(N)=O)cc3)no2)cc1C (stereo not given),8.62%
11,CCOc1cc(/C=C2/C(=N)N3OC(C)=CC3=NC2=O)ccc1OCc1ccc2c(c1)OCO2,2.7%
12,COc1ccc(Br)cc1CNC(=O)Cc1c(C(=O)O)[nH]c2ccccc12,4.16%
13,O=C(CNc1ccccc1)N/N=C/c1cccc(Oc2ccccc2)c1,-3.18%
14,CC(C)CC(NC(=O)C(C)NC(=O)CNC(=O)C(NC=O)C(C)C)C(=O)NC(C)C(=O)NC(C(=O)NC(C(=O)NC(C(=O)NC(Cc1c[nH]c2ccccc12)C(=O)NC(CC(C)C)C(=O)NC(Cc1c[nH]c2ccccc12)C(=O)NC(CC(C)C)C(=O)NC(Cc1c[nH]c2ccccc12)C(=O)NC(CC(C)C)C(=O)NC(Cc1c[nH]c2ccccc12)C(=O)NCCO)C(C)C)C(C)C)C(C)C (stereo not given),39.2% (active)
15,Cc1ccc(/C=N/NC(=O)c2ccc(O)cc2O)cc1,-2.17%
16,CC(C)c1ccccc1OCC(=O)Nc1ccccc1Cl,-0.8%
17,CC1(C(=O)NCC2Cc3cccc(-c4ncccn4)c3O2)CC1 (stereo not given),1.78%
18,CCSc1nnc(CSc2ncccn2)n1-c1ccccc1,-3.02%
19,CCC(=O)Nc1ccc(NC(=O)CSc2nc3c(c(=O)n(C)c(=O)n3C)n2C)cc1,-0.37%
20,COc1ccc(-c2noc(CCC(=O)Nc3ccc(C)c(C)c3)n2)cc1,1.95%
21,CCOC(=O)CCCN(Cc1ccc(F)cc1)S(=O)(=O)c1ccc(F)c(C)c1,0.45%
22,Cc1cc(Nc2ccc3c(c2)OCO3)nc(Nc2ccc(N3CCOCC3)cc2)n1,1.65%
23,CCNC(=O)C(=O)Nc1ccc(OC)cc1,-1.66%

row,SMILES,activation
1,CCOc1ccc(S(=O)(=O)N(CC(=O)NCCSc2ccccc2)c2ccccc2)cc1,-2.47%
2,Cc1csc(CNC(=O)CC2C(=O)NCCN2Cc2ccc(F)cc2Cl)n1 (stereo not given),3.99%
3,COc1cc(S(=O)(=O)N2CCN(c3ccc(C)c(C)c3)CC2)ccc1F,1.41%
4,COc1ccc(N(C(=O)C(C)Oc2ccccc2)C2C=CS(=O)(=O)C2)c(OC)c1 (stereo not given),-0.94%
5,Cc1cccc(NC(=O)c2c(-c3ccccc3Cl)noc2C)c1C,0.14%
6,COc1ccc(C(=O)N/N=C/c2ccc(O)cc2O)cc1OC,1.94%
7,CCC(=O)N1CCc2cc(S(=O)(=O)NCCN(CC)c3ccccc3)ccc21,-1.16%
8,CSC1=NCCN1C(=O)COc1ccc2ccccc2c1,-1.84%
9,O=C(CC(c1ccccc1)c1ccccc1)N1CCN(c2cccc(Cl)c2)CC1,-2.36%
10,CC1Oc2cccnc2N(Cc2cccc(C#N)c2)C1=O (stereo not given),0.9%
11,COC(=O)C1=C(N)Oc2c(oc(CO)cc2=O)C1c1c(Cl)cccc1Cl (stereo not given),0.48%
12,COc1ccc(-c2nc(-c3ccc(NC(=O)c4ccc(Br)o4)cc3)no2)cc1OC,14.8% (active)
13,C=CCOC(=O)c1[nH]c2c(c1C)C(=O)C(C(=O)OC)C(C)C2 (stereo not given),2.72%
14,O=C(O/C(=C/c1nc2ccccc2n1Cc1cccc2ccccc12)c1ccc(Cl)cc1)c1ccc(Cl)cc1,-1.84%
15,COc1cc2nc(SCC(N)=O)n3nc(CCn4nc(C)cc4C)nc3c2cc1OC,1.45%
16,CSc1ccccc1N1C(=O)CC(Sc2ccccc2C(=O)O)C1=O (stereo not given),2.04%
17,O=C(CSc1ccc2nnc(-c3ccncc3)n2n1)Nc1ccc(C(F)(F)F)cc1,-0.42%
18,Cc1cccc(Cn2c(=O)c3ccccc3n3nncc23)c1,3.36%
19,CCOc1ccc(-c2nc(CSCC(=O)NCC3CCCO3)c(C)o2)cc1 (stereo not given),0.12%
20,CC1CCN(Cc2nnnn2CC(=O)NCC2CCCO2)CC1 (stereo not given),4.51%
21,CC(C)CC(=O)NCC1CCC2(CCN(Cc3ccccc3F)CC2)O1 (stereo not given),2.66%
22,O=C(O)c1cc([N+](=O)[O-])c(C(=O)O)cc1Oc1ccc(Cl)cc1,3.33%
23,CCOC(CNc1ncnc2sc(C)c(C)c12)OCC,0.97%

row,SMILES,activation
1,COc1ccc(Cn2c(C)c(C)n3c4c(=O)n(CCCO)c(=O)n(C)c4nc23)cc1,1.31%
2,COc1ccc(NS(=O)(=O)c2ccc(NC(=S)NC(C)=O)cc2)cc1,3.81%
3,Cc1cc(OCC(=O)Nc2sc(C)c(C)c2C(N)=O)ccc1Br,3.41%
4,COc1ccc(CCn2c(-c3ccc(Cl)cc3)csc2=Nc2ccc(F)cc2)cc1OC,0.18%
5,CCOc1ccccc1CNCc1c(C(=O)O)c(C)n(Cc2cccc(Cl)c2)c1C,-3.17%
6,Cc1cc(Oc2nc3ccccn3c(=O)c2/C=C(\C#N)C(=O)N2CCCCC2)ccc1Cl,-22.9%
7,CCC(=O)N1CCN(c2ccc(NC(=O)c3ccco3)cc2)CC1,0.71%
8,Cc1cc(Nc2ccc(N3CCOCC3)cc2)nc(Nc2ccc(-n3ccnc3)cc2)n1,3.07%
9,CCn1c(SC(C)C(=O)OC)nc2c(c1=O)SC(C)C2 (stereo not given),-0.05%
10,COc1cccc(C(=O)Nc2ccc(-n3nncc3-c3ccc(OC)c(OC)c3)cc2)c1,5.22%
11,COc1ccc(CCNc2ccnc(Nc3ccc(N4CCOCC4)cc3)n2)cc1,10.5% (active)
12,O=C(CNc1ccccc1)N/N=C/c1cc([N+](=O)[O-])ccc1O,-3.89%
13,CCC(C)OC(=O)C1=C(C)NC(=O)NC1c1cc(Br)ccc1OC (stereo not given),1.91%
14,CCCCOc1ccc(C(=O)Nc2c3c(nn2-c2cccc(Cl)c2)CSC3)cc1,5.97%
15,Clc1nc(NCc2ccccc2)c2ncn(-c3ccccc3)c2n1,-3.84%
16,CC(C)OCCCNC(=O)CN(c1ccc(OCc2ccccc2)cc1)S(C)(=O)=O,-1.63%
17,C=CCOc1ccc(/C=C2\NC(=S)N(c3ccc(OC)cc3)C2=O)cc1,1.06%
18,CCc1c(C(=O)N2CCN(c3cccc(Cl)c3)CC2)[nH]c(C)c1C(C)=O,20.1% (active)
19,CSc1nc2sccn2c(=O)c1C(=O)NCc1ccccc1Oc1ccccc1,-1.15%
20,O=C1[C@H]2[C@H]3[C@H](O)[C@H](O)C/C(=N\OCc4ccccc4)[C@H]3CC[C@H]2C(=O)N1C1CCCCC1,-1.69%
21,CCCn1cc(SCC(=O)Nc2ccc(OC)cc2OC)c2ccccc21,4.73%
